Screening results deposited in PubChem BioAssay by National Center for Advancing Translational Sciences (NCATS).
Rab9 promoter act: Rab9 promoter activation; Huh7 Rab9 promoter-luciferase reporter, luminescence, 24 h; Potency, µM (series often up to 9.22 µM), for inactives: top-dose activation, negative = inhibition, most hits filed as activators; actives 2.8% (n = 320,000); AID 485297; further: % of control where 0% means no effect; nearly all actives have a fitted effect of over 60% in size
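Cell-based reporter: Huh7 stable for Rab9 promoter-driven luciferase, plated in reduced-serum medium with 10% FBS at 1500 cells/well, compound-treated 24 h at 37 °C, luminescence read after 10 min reagent.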
FLuc modulator: firefly luciferase modulation, counter-screen for miR-21 project. actives 6.9% (n = 360,000). P08659. purified FLuc, Km substrates, luminescence inhibition. Potency, µM (highest dose often 57.5 µM), without a hit: at the top dose activity change, negative = inhibition, actives largely listed as inhibitors;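 further: plate controls were vehicle for no effect and reference inhibitor for full effect; nearly all actives have a fitted effect of over 55% in size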
Target sequence (P08659 whole entry, looked up): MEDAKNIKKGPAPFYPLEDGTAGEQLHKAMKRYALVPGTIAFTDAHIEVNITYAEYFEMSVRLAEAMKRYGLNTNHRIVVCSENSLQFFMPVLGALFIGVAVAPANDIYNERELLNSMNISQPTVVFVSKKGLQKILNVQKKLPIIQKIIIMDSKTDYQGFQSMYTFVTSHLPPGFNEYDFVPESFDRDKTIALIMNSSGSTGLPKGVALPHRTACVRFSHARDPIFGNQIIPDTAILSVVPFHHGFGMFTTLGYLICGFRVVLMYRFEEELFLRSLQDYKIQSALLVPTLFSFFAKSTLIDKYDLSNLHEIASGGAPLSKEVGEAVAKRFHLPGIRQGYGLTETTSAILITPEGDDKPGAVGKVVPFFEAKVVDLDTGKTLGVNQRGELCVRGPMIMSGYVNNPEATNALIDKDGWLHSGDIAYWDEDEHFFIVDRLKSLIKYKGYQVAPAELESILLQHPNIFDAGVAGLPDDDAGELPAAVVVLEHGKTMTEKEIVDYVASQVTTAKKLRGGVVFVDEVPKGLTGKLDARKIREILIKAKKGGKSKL
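Purified P. pyralis luciferase, 10 nM final, with Km-level 10 uM D-luciferin and 10 uM ATP in 50 mM Tris acetate pH 7.5, 10 mM Mg acetate, 0.01% Tween-20, 0.05% BSA; 6-point qHTS titration about 60 µM downward; luminescence read.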
NPC1 promoter act: activates the NPC1 promoter | Huh7 NPC1 promoter luciferase reporter, 24 h | Potency, µM (highest dose often 9.22 µM), for the others: at the top dose activation, hits mostly activators | actives 2.4% (n = 320,000) | AID 485313; further: % of control where 0% means no effect; nearly all actives have a fitted effect of over 60% in size
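Readout is luciferase luminescence, reflecting NPC1 promoter activation in stably transfected Huh7 cells after 24 h compound exposure at 37 °C in reduced-serum medium with 10% FBS.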
SMN2 splice up: increases expression of the SMN2 splice variant. Potency, µM (series often up to 46.1 µM), without a hit: at the highest dose activity change, positive = activation, usual class: activators. actives 2.8% (n = 210,000). HEK293 SMN2-luciferase splicing reporter, luminescence, 30-36 h; further: % of control where 0% means no effect; nearly all actives have a fitted effect of over 55% in size
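qHTS luciferase splicing reporter: luminescence rises when SMN2 exon 7 is included in transfected HEK293 cells. Compound exposure lasted 30-36 h at 37C, with 4.5 mM final sodium butyrate as control, followed by a ONE-Glo read.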
ELG1 repair inh: blocks ELG1-dependent DNA repair in HEK293T cells. HEK293T ELG1-luciferase reporter, luminescence, 16 h; DNA damage induced by 5-fluorouridine. Potency, µM (top dose mostly 46.1 µM), inactives show at the top dose activity change, negative = inhibition, actives largely listed as inhibitors. actives 2.3% (n = 330,000). AID 504467; further: on the % scale 0 is the no-effect control and ±100 the full control effect; nearly all actives have a fitted effect of over 55% in size
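Quantitative HTS, concentration-response format. 2,000 cells/well co-treated with 5-fluorouridine and compound, 16 hr in 5% CO2 at 37 °C; ONE-Glo luminescence read after 30 min.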
ELG1 genotox: induces genotoxicity in HEK293T cells with luciferase-tagged ELG1; HEK293T ELG1-luciferase reporter, luminescence, 16 h; Potency, µM (top dose mostly 46 µM), for the others: at the top dose activity change, positive = activation, most hits filed as activators; actives 1.3% (n = 330,000); AID 504466; further: % of control where 0% means no effect; nearly all actives have a fitted effect of over 60% in size
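Cells (2,000/well) expressing the ELG1-luciferase fusion are dosed by pin tool and kept 16 hr at 37 °C, 5% CO2. Signal comes from ONE-Glo luciferase reagent after 30 min at room temperature.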
Starred values were filed as active, the others as inactive; ? = inconclusive; . = no result shown; [ ] = dose if it differs, or a comment. Rows were chosen to be rich in hits. Some 9.3% of all compounds tested hit in one or more screens of this group. The call rests on the fitted dose curve; in most records, active means well fitted curve in the direction sought with a large enough effect; inconclusive means small, poorly fitted or top-dose-only effect, or another doubt; inactive means no such curve, though single readings can be large; an effect the other way counts as inactive or inconclusive. Potency means the concentration at half of the fitted maximal effect.

SMILES | Rab9 promoter act | FLuc modulator | NPC1 promoter act | SMN2 splice up | ELG1 repair inh | ELG1 genotox
O=C(c1ccc(Cn2c(=S)[nH]c3cc4c(cc3c2=O)OCO4)cc1)N1CCN(c2ncccn2)CC1 | -2.3% | -7.0% | -7.3% | -49.5% | 7.3µM* | -14.6%
C=CCOc1ccc(/C=C/C(=O)OCC(=O)NNC(=O)c2ccccc2F)cc1 | . | . | . | . | 0.0% | 1.0%
C/C(=N/NC(=O)CNS(=O)(=O)c1ccc(C)cc1)c1cccc([N+](=O)[O-])c1 | -0.5% | -2.0% | -0.2% | -6.8% | 5.8% | 2.4%
CCCCNC(=O)c1ccc2c(c1)ncn2C1CCCC1 | 4.3% | 16.9µM* | -0.2% | 3.6% | ? | ?
COc1ccc(O)c(C(=O)c2cnn(C(=O)c3cccc(S(=O)(=O)N4CCOCC4)c3)c2)c1 | 7.4% | -0.3% | -2.2% | -0.4% | -1.3% | -3.5%
Cc1ccc(NC(=O)c2ccc(OC(=O)COc3ccc(Cl)c(C)c3)cc2)cc1 | 3.55µM* | ? | 2.24µM* | 12.6µM* | ? | ?
O=C(Nc1ccccc1)c1ccc(-c2ccccc2)s1 | ? | 1.69µM* | ? | 2.3% | ? | 5.17µM*
Cc1cccc(-n2ncc3c(NCCOCCO)ncnc32)c1 | . | 19µM* | . | . | . | .
O=C(CN1C(=O)COc2ccccc21)NC1CCCC1 | -12.3% | -0.3% | -1.0% | . | 10.2% | 0.0%
O=C(CN1CCCC1)Nc1ccccc1C(=O)c1ccccc1 | -4.5% | 1.1% | 0.8% | . | 36.1% | 1.7%
CC(C)C(=O)Nc1ccc(N2CCN(c3ccc(F)cc3)CC2)cc1 | -1.6% | 1.7% | -14.0% | 2.0% | 1.2% | 8.4%
COc1ccc(/C=c2\s/c(=C\C(=O)C(C)(C)C)[nH]c2=O)cc1O | -2.9% | 23.9µM* | -1.4% | . | ? | -8.7%
COc1cccc(-c2ccc(SCC(=O)NC3CCCC3)nn2)c1 | 7.2% | -23.9% | 0.2% | . | 3.4% | 4.1%
CCC(=O)N1CCc2cc(S(=O)(=O)NCCC(=O)NC(C)c3ccccc3)ccc21 (stereo unspecified) | . | 4.3% | . | -5.7% | . | .
Cc1csc(NC(=O)CSc2nc(C)nc3c2c(=O)n(C)c(=O)n3C)n1 | -2.2% | -0.3% | -2.2% | -49.2% | 20.6µM* | -21.5%
CC[C@]12c3[nH]c4cc(-c5ccco5)ccc4c3CCN1C(=O)[C@@H](CC(=O)NCCCn1ccnc1)C[C@@H]2C(=O)N1CCN(C(=O)C2CC2)CC1 | . | . | . | . | 15.2% | 5.6%
COc1cccc(/C=N/N2C(=O)CSC2=S)c1O | -1.4% | 26.9µM* | 7.6% | 10.8% | ? | 2.4%
Cc1ccsc1CN(C(=O)c1ccc(OCC(C)C)cc1)C1CCS(=O)(=O)C1 (stereo unspecified) | . | 2.3% | . | -44.5% | . | .
CN(C)CCNC(=O)CCCn1c(=O)c2cccn2c2ccccc21 | . | 15.1µM* | . | . | . | .
O=c1c2ccc(Cl)cc2nc(-c2ccc([N+](=O)[O-])cc2)n1O | -17.8% | ? | -7.7% | -69.5% | 9.2µM* | -7.3%
O=[N+]([O-])c1cc(-c2nc(-c3ccncc3)no2)ccc1Cl | -2.3% | -15.9% | 6.6% | -12.3% | ? | -1.2%
Cc1ccc(C(=O)N2CCCCC2)cc1NC1=C(Cl)C(=O)N(Cc2ccccc2)C1=O | -5.7% | . | 0.0% | . | 18.3µM* | -12.1%
CN1CCN(CC(=O)Nc2nc(-c3ccccc3)cs2)CC1 | -2.1% | -17.6% | -4.1% | -1.9% | ? | 2.0%
Cc1ccc(-c2n[nH]c(Cc3ccccc3)n2)cc1 | 2.51µM* | 19µM* | 2.82µM* | . | ? | ?
O=C(c1cccc(S(=O)(=O)Nc2ccc(Br)cc2)c1)N1CCC1 | -55.9%[1.84 µM] | 6.3% | 3.1% | . | 11.5% | -4.3%
SMILES | Rab9 promoter act | FLuc modulator | NPC1 promoter act | SMN2 splice up | ELG1 repair inh | ELG1 genotox
CN(C)c1cc[n+](CC(=O)c2ccc(Br)cc2)cc1 | -10.1% | -1.0% | -17.7% | -62.8% | 9.2µM* | -5.9%
COc1ccc(NC(=O)Cn2c(=O)c3ccccc3n3nncc23)c(OC)c1 | . | -0.6% | . | 0.5% | . | .
CCCCN(C(=O)c1ccc(NC(=O)C(C)C)cc1)c1ccccc1 | -2.6% | 3.5% | -1.0% | -12.5% | -5.1% | -4.3%
COc1ccccc1NC(=O)COC(=O)/C=C/c1ccc2c(c1)OCO2 | 11.6% | 10.7µM* | 10.9% | -1.1% | ? | ?
CC1CCCCN1S(=O)(=O)c1ccc(C(=O)Nc2sccc2C(N)=O)cc1 (stereo unspecified) | ? | 21.3µM* | ? | 20µM* | -21.4% | ?
Cc1cc(C)cc(OCC(=O)Nc2cccc(C(=O)O)c2)c1 | ? | 15.1µM* | ? | ? | ? | 26.9%
OCCCNc1ncnc2oc(-c3ccccc3)c(-c3ccccc3)c12 | -4.9% | -1.9% | 0.3% | . | ? | -3.6%
CSc1nc(N)nc2c1ncn2CC(=O)Nc1ccc(C)c(C)c1 | . | . | . | . | 6.51µM* | 2.7%
COc1cc2nc(SCC(=O)Nc3c(C)cc(C)cc3C)n3nc(CCn4c(C)nc5ccccc54)nc3c2cc1OC | . | -2.4% | . | -6.8% | . | .
C/C(=N\NC(=O)c1cc(-c2ccccc2C)nc2ccccc12)c1cccnc1 | 3.4% | 7.9% | 0.9% | . | 3.9% | 1.2%
CCOCCCNC(=O)C(c1ccccc1)N1Cc2ccccc2C1=O (stereo unspecified) | . | -1.0% | . | . | . | .
Cc1cc(C(=O)N/N=C/c2cccc([N+](=O)[O-])c2)c(C)n1-c1ccccc1 | ? | 0.953µM* | ? | 10µM* | ? | ?
Nc1ccc(-c2nc3ccc(N)cc3s2)cc1 | ? | 0.269µM* | ? | . | ? | ?
CC(=O)c1c(C)[nH]c(C(=O)Nc2cccc(S(=O)(=O)N(C)c3ccccc3)c2)c1C | -7.1% | -8.8% | -12.9% | . | ? | -17.0%
Cc1ccc(C(=O)N/N=C\c2c(C)nn(-c3ccccc3)c2Cl)cn1 | -4.1% | 10.7µM* | 2.6% | ? | 17.9% | 5.8%
COc1ccc(NC(=O)c2oc3ccccc3c2NC(=O)C2CC2)cc1OC | 6.0% | 16.9µM* | -1.1% | . | 16.4µM* | -7.4%
C=CCNC(=O)c1ccc2nc(-c3ccccc3)c(-c3ccccc3)nc2c1 | -5.0% | -1.4% | -4.3% | -9.2% | ? | -5.9%
Clc1ccc(-n2ncc3c(NC4CCCC4)ncnc32)cc1 | . | 0.849µM* | . | . | . | .
COc1ccc(CNc2nc3c(c(=O)n(Cc4ccc(F)cc4)c(=O)n3C)n2C)cc1 | -6.9% | 10.3% | -3.8% | 0.7% | 18.4µM* | -16.7%
